We go through 39 compounds from PubChem BioAssay (NCATS).

Where “and” joins values, the source holds several entries; their conditions need not be identical. Identical values can stand only once. Inconclusive results are not listed. Entries that show only a call come without a potency. Unmarked numbers belong to inactive results. Calls of active or inactive are those of the source. Calls come from the whole dose curve.
Potency is the fitted concentration of half-maximal effect.

This assay is described as follows: Cytotoxicity counterscreen for inhibitors of SARS-CoV-2 cell entry (AID 1645845). Note: nearly all actives have a fitted effect of over 50% in size. The conditions noted are these: cell viability (SARS-CoV-2 entry assay cells); series mostly up to 57.1 µM; activity change, negative = cytotoxicity: at the top concentration. In a few lines: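 HEK293-ACE2 cells (Expi293F stably expressing human ACE2) seeded overnight, then compound for 1 h plus 48 h at 37C. Viability as ATP content by luminescence; normalized to wells with cells and media-only wells.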
Turning to `Cc1ccc(O)c([C@H](CCN(C(C)C)C(C)C)c2ccccc2)c1`, the “activity change, negative = cytotoxicity” value was 0.867%.

Take `CN1CCN(C(c2ccccc2)c2ccccc2)CC1`: the result was inactive.

On to `CC1=C(C(=O)O)N2C(=O)[C@@H](NC(=O)[C@H](N)c3ccc(O)cc3)[C@H]2SC1`, for which the “activity change, negative = cytotoxicity” value was 3.07%.

In the case of `N[C@@H](Cc1cc(I)c(Oc2cc(I)c(O)c(I)c2)c(I)c1)C(=O)O`, the compound was called inactive.

For `COc1cc2c(N3CCN(C(=O)Nc4ccc(OC(C)C)cc4)CC3)ncnc2cc1OCCCN1CCCCC1`, the outcome was inactive.

`CC(C)(C)NC(=O)[C@@H]1CN(Cc2cccnc2)CCN1C[C@@H](O)C[C@@H](Cc1ccccc1)C(=O)N[C@H]1c2ccccc2C[C@H]1O`: the “activity change, negative = cytotoxicity” value is 2.45%.

With `Cc1onc(-c2ccccc2Cl)c1C(=O)N[C@@H]1C(=O)N2[C@@H]1SC(C)(C)[C@@H]2C(=O)O`, the compound was called inactive.

For `CN(C)CCc1c[nH]c2ccc(C[C@H]3COC(=O)N3)cc12`, the compound was classed as inactive.

With `Cc1nc(-c2ccc(OCC(C)C)c(C#N)c2)sc1C(=O)O`, the “activity change, negative = cytotoxicity” value was -9.36%.

On to `CCN(CCO)CCCC(C)Nc1ccnc2cc(Cl)ccc12` (centres undefined), for which the activity change, negative = cytotoxicity was -4.65% [at 5.25 µM] and -23.5% [at 5.25 µM].

Take `Cc1nc2n(c(=O)c1CCN1CCC(c3noc4cc(F)ccc34)CC1)CCC[C@H]2O`: the “outcome” value is “inactive [at 27.1 µM]”.

`CCN(CC)CCOC(=O)C1(C2CCCCC2)CCCCC1`: the “activity change, negative = cytotoxicity” value was -3.3%.

Regarding `CCCCc1ncc(/C=C(\Cc2cccs2)C(=O)O)n1Cc1ccc(C(=O)O)cc1`, the outcome was inactive.

Turning to `O=NN(CCCl)C(=O)NCCCl`, the “activity change, negative = cytotoxicity” value was 3.11%.

Consider `CC[N+](C)(C)c1cccc(O)c1`, for which the compound was called inactive.

With `NC(=O)OCC(COC(N)=O)c1ccccc1`, the Potency entry was “inactive”.

For `COc1cc2nc(N3CCN(C(=O)c4ccco4)CC3)nc(N)c2cc1OC`, the “outcome” value is “inactive [at 27.1 µM]”.

For the compound `CC(C)c1nc(CN(C)C(=O)N[C@H](C(=O)N[C@@H](Cc2ccccc2)C[C@H](O)[C@H](Cc2ccccc2)NC(=O)OCc2cncs2)C(C)C)cs1`, the compound was classed as inactive.

`CC(C(=O)O)c1cccc(C(=O)c2ccccc2)c1` (centres undefined): the Potency entry is “inactive”.

As to `CCC1C(=O)OCC1Cc1cncn1C` (centres undefined), the call was inactive.

Turning to `Cc1onc(-c2c(Cl)cccc2Cl)c1C(=O)N[C@@H]1C(=O)N2[C@@H]1SC(C)(C)[C@@H]2C(=O)O`, the call was inactive.

With `Cc1nc(Nc2ncc(C(=O)Nc3c(C)cccc3Cl)s2)cc(N2CCN(CCO)CC2)n1`, the outcome was inactive.

With `CN1CCC[C@@H]1Cc1c[nH]c2ccc(CCS(=O)(=O)c3ccccc3)cc12`, the “activity change, negative = cytotoxicity” value was -5.98%.

Take `Cc1[nH]cnc1CN1CCc2c(c3ccccc3n2C)C1=O`: the call was inactive.

As for `C[C@H]1c2cccc(O)c2C(O)=C2C(=O)[C@]3(O)C(O)=C(C(N)=O)C(=O)[C@@H](N(C)C)[C@@H]3[C@@H](O)[C@@H]21`, the “activity change, negative = cytotoxicity” value is -4.83%.

As for `CN(CCOc1ccc(NS(C)(=O)=O)cc1)CCc1ccc(NS(C)(=O)=O)cc1`, the Potency result is “inactive”.

As to `CCN(CC)CCNC(=O)c1cc(Cl)c(N)cc1OC`, the result was inactive.

As for `CO[C@H]1C=CO[C@@]2(C)Oc3c(C)c(O)c4c(O)c(c(/C=N/N5CCN(C)CC5)c(O)c4c3C2=O)NC(=O)/C(C)=C\C=C[C@H](C)[C@H](O)[C@@H](C)[C@@H](O)[C@@H](C)[C@H](OC(C)=O)[C@@H]1C`, the “activity change, negative = cytotoxicity” value was 4.77%.

As for `CC(=O)O[C@]1(C(C)=O)CC[C@H]2[C@@H]3C=C(Cl)C4=CC(=O)[C@@H]5C[C@@H]5[C@]4(C)[C@H]3CC[C@@]21C`, the compound was classed as inactive.

For `CCCN(CCc1cccs1)[C@H]1CCc2c(O)cccc2C1`, the “activity change, negative = cytotoxicity” value was 3.82%.

In the case of `CC(C)Nc1cccnc1N1CCN(C(=O)c2cc3cc(NS(C)(=O)=O)ccc3[nH]2)CC1`, the call was inactive.

For the compound `O=C1Cc2cc(CCN3CCN(c4nsc5ccccc45)CC3)c(Cl)cc2N1`, the compound was called inactive.

As for `CS(=O)(=O)CCNCc1ccc(-c2ccc3ncnc(Nc4ccc(OCc5cccc(F)c5)c(Cl)c4)c3c2)o1`, the Potency entry was “inactive”.

In the case of `CCc1nc(N)nc(N)c1-c1ccc(Cl)cc1`, the Potency is 14.1 µM (active).

Take `CC[C@@H](CO)NCCN[C@@H](CC)CO`: the “activity change, negative = cytotoxicity” value was 2.48%.

As to `CC1(C)S[C@@H]2[C@H](NC(=O)[C@H](N)c3ccccc3)C(=O)N2[C@H]1C(=O)O`, the outcome was inactive.

On to `C#Cc1cccc(Nc2ncnc3cc(OCCOC)c(OCCOC)cc23)c1`, for which the Potency result is “inactive”.

As for `CN(C)CC/C=C1\c2ccccc2COc2ccccc21`, the “activity change, negative = cytotoxicity” value was 3.7%.

For `CCC(=O)O[C@H]1[C@H](O[C@@H]2[C@@H](C)[C@H](O[C@H]3C[C@@](C)(OC)[C@@H](O)[C@H](C)O3)[C@@H](C)C(=O)O[C@H](CC)[C@@](C)(O)[C@H](O)[C@@H](C)C(=O)[C@H](C)C[C@@]2(C)O)O[C@H](C)C[C@@H]1N(C)C`, the “activity change, negative = cytotoxicity” value was 2.05%.
